Experimental data published in PubChem BioAssay (NCI).
Compounds without any hit were thinned out: in the full panel of roughly 83,000, 20% have a hit.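 Negative percent growth values reflect cell death: -40 means 40% of the cells present at the start died, and -100 means all died.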 A number with no mark means an inactive call. The source made the active and inactive calls. The calls were made as follows: active = growth percent below 10; inactive = the rest.

Tests used:
Test in all cases: NCI-60 one-dose screen, 48 h (100 = growth as untreated, 0 = no growth, -100 = all killed)
Conditions in all cases: 10 µM unless noted
SK-MEL-2 melanoma = system: SK-MEL-2 melanoma
EKVX NSCLC = system: EKVX NSCLC
SN12C renal = system: SN12C renal
UO-31 renal = system: UO-31 renal
TK-10 renal = system: TK-10 renal
ACHN renal = system: ACHN renal
CAKI-1 renal = system: CAKI-1 renal
A498 renal = system: A498 renal
CCRF-CEM leukemia = system: CCRF-CEM leukemia
MOLT-4 leukemia = system: MOLT-4 leukemia
SR leukemia = system: SR leukemia
RPMI-8226 leukemia = system: RPMI-8226 leukemia
OVCAR-8 ovarian = system: OVCAR-8 ovarian
OVCAR-5 ovarian = system: OVCAR-5 ovarian
SK-OV-3 ovarian = system: SK-OV-3 ovarian
IGROV1 ovarian = system: IGROV1 ovarian
OVCAR-3 ovarian = system: OVCAR-3 ovarian
HS 578T breast = system: HS 578T breast
NCI/ADR-RES ovarian = system: NCI/ADR-RES ovarian

Structure (SMILES)	growth (SK-MEL-2 melanoma)	growth (EKVX NSCLC)	growth (SN12C renal)	growth (UO-31 renal)	growth (TK-10 renal)	growth (ACHN renal)	growth (CAKI-1 renal)	growth (A498 renal)	growth (CCRF-CEM leukemia)	growth (MOLT-4 leukemia)	growth (SR leukemia)	growth (RPMI-8226 leukemia)	growth (OVCAR-8 ovarian)	growth (OVCAR-5 ovarian)	growth (SK-OV-3 ovarian)	growth (IGROV1 ovarian)	growth (OVCAR-3 ovarian)	growth (HS 578T breast)	growth (NCI/ADR-RES ovarian)
C#CCOc1cc(/C=N/Nc2nc(-c3ccc(OC)cc3)cs2)ccc1O	93.3%	67.8%	86.8%	72.6%	94.2%	90.8%	77.6%	82.4%	82.2%	87.3%	74.4%	63.3%	87.9%	97.1%	99.4%	91.8%	86.3%	95.8%	85.1%
C/C(=C(\c1ccc(OCCCN(C)C)cc1)c1ccc(OC(=O)Cc2ccccc2)cc1)c1ccc(Cl)cc1	92.7%	70.4%	87.3%	62%	87.8%	94.3%	83.7%	103%	66.4%	48.7%	-34.9% (active)	27.1%	89.2%	89.3%	73.3%	88.4%	70.4%	66.4%	85.1%
COc1ccc(CNc2ccc3nc(CCC4CCCCC4)[nH]c3c2)cc1	87%	79.1%	68%	33.9%	86.4%	93.4%	72.2%	53.2%	69.2%	52.9%	46.8%	40.2%	73.6%	83.4%	82%	61%	75.4%	79.7%	70.3%
O=C(Nc1ncc(Cc2ccccc2)s1)c1ccc2c(c1)OCCO2	34.5%	32.6%	34.5%	46.6%	38.8%	27.3%	17.2%	2.75% (active)	13.8%	6.38% (active)	5.84% (active)	14.6%	19%	28.5%	25%	23.4%	-11.3% (active)	25.1%	7.95% (active)
